Structures can show the parent of a compound that is named as a salt. ± gives the uncertainty stated by the source.
tested on: NCC-MFS5-C1; test: cell viability relative to DMSO control; higher = less growth inhibition; settings: 10 µM; treatment time: 3 days
Protocol: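 NCC-MFS5-C1 myxofibrosarcoma cells (1x10^4 per well, 384-well) were treated on day 2 with 10 µM of each drug. On day 5, viability was read by CCK-8 absorbance at 450 nm and normalised to the DMSO control (%), n = 2.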

| Compound | cell viability [%] |
| --- | --- |
| CC[C@@]1(O)C(=O)OCc2c1cc1n(c2=O)Cc2cc3ccccc3nc2-1 [Camptothecin] | 52.5 ± 6.1 |
| N.N.[Cl][Pt][Cl] [Cisplatin] | 79.1 ± 4.2 |
| O=C(O)CCCc1ccc(N(CCCl)CCCl)cc1 [Chloroambucil] | 99.4 ± 29 |
| C=C1C[C@@H]2[C@H](CC[C@]3(C)C(=O)CC[C@@H]23)[C@@]2(C)C=CC(=O)C=C12 [Exemestane] | 100 ± 4.3 |
| Cn1c(CCCC(=O)O)nc2cc(N(CCCl)CCCl)ccc21 [Bendamustine HCl] | 66.3 ± 8.2 |
| CC(=O)OC12COC1CC(O)C1(C)C(=O)C(O)C3=C(C)C(O)CC(O)(C(OC(=O)c4ccccc4)C21)C3(C)C (configuration not stated) [10-Deacetylbaccatin-III] | 86.6 ± 0.96 |
| O=P1(N(CCCl)CCCl)NCCCO1 (configuration not stated) [Cyclophosphamide Monohydrate] | 85.6 ± 2.8 |
| C/C=C(\C)C(=O)N[C@@H](c1ccccc1)[C@@H](O)C(=O)O[C@H]1C[C@@]2(O)[C@@H](OC(=O)c3ccccc3)[C@@H]3[C@]4(OC(C)=O)CO[C@@H]4C[C@H](O)[C@@]3(C)C(=O)[C@H](OC(C)=O)C(=C1C)C2(C)C [Cephalomannine] | 50.2 ± 8.7 |
| NCCCNCCSP(=O)(O)O [Amifostine] | 103 ± 3 |
| O=P1(NCCCl)OCCCN1CCCl (configuration not stated) [Ifosfamide] | 79.9 ± 6.8 |
| C=CCN1CC[C@]23c4c5ccc(O)c4O[C@H]2C(=O)CC[C@@]3(O)[C@H]1C5 [Naloxone HCl] | 72.1 ± 2.9 |
| Cc1c(N)nc(C(CC(N)=O)NCC(N)C(N)=O)nc1C(=O)NC(C(=O)NC(C)C(O)C(C)C(=O)NC(C(=O)NCCc1nc(-c2nc(C(=O)NCCC[S+](C)C)cs2)cs1)C(C)O)C(O[C@@H]1O[C@@H](CO)[C@@H](O)[C@H](O)[C@@H]1O[C@H]1O[C@H](CO)[C@@H](O)[C@H](OC(N)=O)[C@@H]1O)c1cnc[nH]1 (some centres not stated) [Bleomycin Sulfate] | 78.3 ± 12 |
